Measurements reported in the supplement of paper PMC9694430.

What follows are compounds tested on LOC_OS01G01410-cb001 (assay: thermal shift delta Tm vs DMSO control; higher = stronger stabilization (binding)). Conditions: 12.5 µM; protein concentration 2 µM.
Summary of the method: (§1)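 Rice kinase domain constructs were expressed in E. coli, purified, and tested by differential scanning fluorimetry with compound added in DMSO. Each well of a 96-well plate held 19.5 μl of 2 μM kinase in 100 mM potassium phosphate pH 7.5, 150 mM NaCl, 10% glycerol and 5 × SYPRO Orange, and fluorescence was read from 25°C to 95°C at 0.05°C/s. The melting temperature shift is the mean of triplicates, taken against protein with DMSO alone after Boltzmann fitting.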

**Q.** How did the “thermal shift delta Tm” value turn out when `COc1ncc(-c2ccc3nccc(-c4ccnnc4)c3c2)cc1NS(=O)(=O)c1ccc(F)cc1F` was run?
**A.** 1.94 °C

**Q.** With `C=CC(=O)Nc1ccc(CN2C(=O)N(c3cc(OC)cc(OC)c3)Cc3cnc(Nc4ccc(N5CCN(C)CC5)cc4)nc32)cc1` as the compound, how does the “thermal shift delta Tm” value read?
**A.** 1.43 °C

**Q.** Which “thermal shift delta Tm” value does the source give for `COc1ccc(S(=O)(=O)N(C(C)=O)c2ccccc2/C=C/c2cc[n+]([O-])cc2)cc1` here?
**A.** -0.1 °C

**Q.** How did the “thermal shift delta Tm” value turn out when `CNC(=O)c1ccccc1Nc1nc(Nc2ccc(N3CCOCC3)cc2OC)ncc1Cl` was run?
**A.** 0.74 °C

**Q.** With `O=C(O)c1ccc2c(c1)nc(Nc1cccc(Cl)c1)c1ccncc12` [Silmitasertib (CX-4945)] as the compound, how does the “thermal shift delta Tm” value read?
**A.** 0.84 °C

**Q.** For `N#Cc1ccc2[nH]c(O)c(-c3ccc(CN4CCOCC4)cn3)c2c1`, which “thermal shift delta Tm” value is on record?
**A.** 0.79 °C

**Q.** For `CN1CCC(COc2cnc(-c3cccc(Cn4nc(-c5cccc(C#N)c5)ccc4=O)c3)nc2)CC1`, which “thermal shift delta Tm” value is on record?
**A.** 0.33 °C

**Q.** Which “thermal shift delta Tm” value does the source give for `C[C@@H]1CN(CC(=O)Nc2ccc3c(c2)Cc2cccc(-c4cc(=O)cc(N5CCOCC5)o4)c2S3)C[C@H](C)O1` here?
**A.** 0.15 °C

**Q.** For `COc1cc(N2CCN(C)CC2)ccc1Nc1nccc(-c2cn(C)c3cnccc23)n1`, which “thermal shift delta Tm” value is on record?
**A.** 1.86 °C

**Q.** How did the “thermal shift delta Tm” value turn out when `COc1ccc(S(=O)(=O)N(CCO)c2ccccc2CN(C)C/C=C/c2ccc(Cl)cc2)cc1` [KN-93 Phosphate] was run?
**A.** 0.65 °C

**Q.** How did the “thermal shift delta Tm” value turn out when `COc1cc2ncnc(Nc3cccc(Cl)c3)c2cc1OC` [AG-1478 (Tyrphostin AG-1478)] was run?
**A.** 1.49 °C

**Q.** `C=C[C@@](C)(/C=C/c1ccc(O)cc1)CCC=C(C)C` [Bakuchiol] was tested. Which “thermal shift delta Tm” value did it give?
**A.** 1 °C

**Q.** Which “thermal shift delta Tm” value does the source give for `Cc1nc2ccc(-n3ncc(C(=O)c4cc5ccccc5[nH]4)c3N)cc2[nH]1` here?
**A.** 0.79 °C

**Q.** `CC(C)NC(=O)C1CCC(n2c(NC(=O)c3ccc(F)cc3)nc3ccc(CN4CCC(C(C)(C)O)CC4)cc32)CC1` (stereo not given) [Belizatinib (TSR-011)] was tested. Which “thermal shift delta Tm” value did it give?
**A.** 0.68 °C

**Q.** With `CN(C[C@@H]1COCCO1)S(=O)(=O)Nc1ccc2ccc3ncc(-c4cnn(C)c4)cc3c(=O)c2c1` as the compound, how does the “thermal shift delta Tm” value read?
**A.** 2.9 °C

**Q.** For `Cn1cc(/C=C2\C(=O)Nc3cccnc32)c2ccccc21`, which “thermal shift delta Tm” value is on record?
**A.** 3.9 °C

**Q.** Which “thermal shift delta Tm” value does the source give for `COc1cc(OC)c(C=C2C(=O)Nc3ccccc32)c(OC)c1` here?
**A.** 0.16 °C

**Q.** For `COc1ccc(/C=C/C(=O)C2(C(=O)/C=C/c3ccc(OC)c(OC)c3)CCCCC2)cc1OC`, which “thermal shift delta Tm” value is on record?
**A.** 0.52 °C

**Q.** `N#C/C(=C(/N)Sc1ccc(N)cc1)c1ccccc1C(F)(F)F` was tested. Which “thermal shift delta Tm” value did it give?
**A.** 1.06 °C

**Q.** With `CNC(=O)CN1CCC(Oc2cc3c(Nc4cccc(Cl)c4F)ncnc3cc2OC)CC1` [Sapitinib (AZD8931)] as the compound, how does the “thermal shift delta Tm” value read?
**A.** 0.6 °C

**Q.** For `CCS(=O)(=O)N1CCN(c2ccc(Nc3ncc(C(N)=O)c(NC4CC4)n3)cc2)CC1`, which “thermal shift delta Tm” value is on record?
**A.** 5.29 °C

**Q.** For `O=C1NC(=O)C(=Cc2ccc(-c3ccc(F)cc3)o2)S1` (stereo in doubt), which “thermal shift delta Tm” value is on record?
**A.** 0.61 °C

**Q.** With `C[C@@H](N)c1ccc(C(=O)Nc2ccnc3[nH]ccc23)cc1` as the compound, how does the “thermal shift delta Tm” value read?
**A.** 0.24 °C

The compounds below were run on LOC_OS01G02750-cb003 in the same assay as above. Conditions: 12.5 µM; protein concentration 2 µM.
Summary of the method: as §1

**Q.** How did the “thermal shift delta Tm” value turn out when `CCn1c(=O)c(-c2ccc(-c3cncs3)cc2Cl)cc2cnc(Nc3ccc(N4CCN(C)CC4)cc3)nc21` was run?
**A.** -0.15 °C

**Q.** For `Cc1ccc(CNc2ncnc3ccc(-c4ccc(CO)o4)cc23)o1`, which “thermal shift delta Tm” value is on record?
**A.** 1.49 °C

**Q.** With `COc1ccc(C(=O)Nc2sc3c(c2C(N)=O)CCCC3)cc1OC` as the compound, how does the “thermal shift delta Tm” value read?
**A.** 0.58 °C

**Q.** With `COc1cc2c(Oc3ccc4[nH]c(C)cc4c3F)ncnc2cc1OCCCN1CCCC1` [Cediranib (AZD2171)] as the compound, how does the “thermal shift delta Tm” value read?
**A.** 0.39 °C

**Q.** With `CNC(=O)c1cccc(-c2ccc3c(N4CCOC[C@@H]4C)nc(N4CCOC[C@@H]4C)nc3n2)c1` [Vistusertib (AZD2014)] as the compound, how does the “thermal shift delta Tm” value read?
**A.** 0.19 °C

**Q.** How did the “thermal shift delta Tm” value turn out when `Cc1ccc(C(=O)Nc2ccc(CN3CCN(C)CC3)c(C(F)(F)F)c2)cc1C#Cc1cnc2[nH]ncc2c1` [GZD824 Dimesylate] was run?
**A.** 3.52 °C

**Q.** Which “thermal shift delta Tm” value does the source give for `Cc1ccccc1-n1c(Cn2nc(-c3cccc(O)c3)c3c(N)ncnc32)nc2cccc(C)c2c1=O` here?
**A.** 0.33 °C

**Q.** For `Cc1nc(Nc2cnn(C3CCNCC3)c2)nc2c1N(C)C(=O)c1cc3ccccc3cc1N2C`, which “thermal shift delta Tm” value is on record?
**A.** 0.48 °C

**Q.** `O=C1NCCc2[nH]c(-c3ccncc3)cc21` was tested. Which “thermal shift delta Tm” value did it give?
**A.** -0.36 °C

**Q.** Which “thermal shift delta Tm” value does the source give for `Cc1nc2c(-c3cnc(N)nc3)nc(N3CCOCC3)nc2n1C(C)C` here?
**A.** 0.81 °C

**Q.** With `O=C(Nc1nc2cccc(-c3ccc(CN4CCS(=O)(=O)CC4)cc3)n2n1)C1CC1` [Filgotinib (GLPG0634)] as the compound, how does the “thermal shift delta Tm” value read?
**A.** 0.46 °C

**Q.** `Fc1ccc2[nH]ccc2c1-c1nc(N2CCOCC2)c2sc(CN3CCN(CC4CC4)CC3)cc2n1` was tested. Which “thermal shift delta Tm” value did it give?
**A.** 0.77 °C

**Q.** For `CCOC(=O)c1cnc2ccc(-c3cncc(NS(=O)(=O)c4ccccc4)c3)cn12`, which “thermal shift delta Tm” value is on record?
**A.** 2.3 °C

**Q.** With `CCOc1cn(-c2ccc(F)cc2C)nc1C(=O)Nc1ccc(Oc2ccnc3cc(OC)c(OC)cc23)c(F)c1` as the compound, how does the “thermal shift delta Tm” value read?
**A.** 1.86 °C

**Q.** With `COc1ncc(-c2ccc3nccc(-c4ccnnc4)c3c2)cc1NS(=O)(=O)c1ccc(F)cc1F` as the compound, how does the “thermal shift delta Tm” value read?
**A.** 1.21 °C

**Q.** `C=CC(=O)Nc1ccc(CN2C(=O)N(c3cc(OC)cc(OC)c3)Cc3cnc(Nc4ccc(N5CCN(C)CC5)cc4)nc32)cc1` was tested. Which “thermal shift delta Tm” value did it give?
**A.** 1.19 °C

**Q.** Which “thermal shift delta Tm” value does the source give for `COc1ccc(S(=O)(=O)N(C(C)=O)c2ccccc2/C=C/c2cc[n+]([O-])cc2)cc1` here?
**A.** 0.48 °C

**Q.** Which “thermal shift delta Tm” value does the source give for `CNC(=O)c1ccccc1Nc1nc(Nc2ccc(N3CCOCC3)cc2OC)ncc1Cl` here?
**A.** 1.05 °C

**Q.** For `O=C(O)c1ccc2c(c1)nc(Nc1cccc(Cl)c1)c1ccncc12` [Silmitasertib (CX-4945)], which “thermal shift delta Tm” value is on record?
**A.** 2.8 °C

**Q.** For `N#Cc1ccc2[nH]c(O)c(-c3ccc(CN4CCOCC4)cn3)c2c1`, which “thermal shift delta Tm” value is on record?
**A.** 1.84 °C

**Q.** How did the “thermal shift delta Tm” value turn out when `CN1CCC(COc2cnc(-c3cccc(Cn4nc(-c5cccc(C#N)c5)ccc4=O)c3)nc2)CC1` was run?
**A.** 0.27 °C

**Q.** Which “thermal shift delta Tm” value does the source give for `C[C@@H]1CN(CC(=O)Nc2ccc3c(c2)Cc2cccc(-c4cc(=O)cc(N5CCOCC5)o4)c2S3)C[C@H](C)O1` here?
**A.** 1.53 °C

**Q.** `COc1cc(N2CCN(C)CC2)ccc1Nc1nccc(-c2cn(C)c3cnccc23)n1` was tested. Which “thermal shift delta Tm” value did it give?
**A.** 0.45 °C

**Q.** Which “thermal shift delta Tm” value does the source give for `COc1ccc(S(=O)(=O)N(CCO)c2ccccc2CN(C)C/C=C/c2ccc(Cl)cc2)cc1` [KN-93 Phosphate] here?
**A.** 0.92 °C

**Q.** `COc1cc2ncnc(Nc3cccc(Cl)c3)c2cc1OC` [AG-1478 (Tyrphostin AG-1478)] was tested. Which “thermal shift delta Tm” value did it give?
**A.** 1.82 °C

**Q.** For `C=C[C@@](C)(/C=C/c1ccc(O)cc1)CCC=C(C)C` [Bakuchiol], which “thermal shift delta Tm” value is on record?
**A.** 1.1 °C

**Q.** Which “thermal shift delta Tm” value does the source give for `Cc1nc2ccc(-n3ncc(C(=O)c4cc5ccccc5[nH]4)c3N)cc2[nH]1` here?
**A.** 1.12 °C

**Q.** For `CC(C)NC(=O)C1CCC(n2c(NC(=O)c3ccc(F)cc3)nc3ccc(CN4CCC(C(C)(C)O)CC4)cc32)CC1` (stereo not given) [Belizatinib (TSR-011)], which “thermal shift delta Tm” value is on record?
**A.** 3.65 °C

**Q.** For `CN(C[C@@H]1COCCO1)S(=O)(=O)Nc1ccc2ccc3ncc(-c4cnn(C)c4)cc3c(=O)c2c1`, which “thermal shift delta Tm” value is on record?
**A.** 3.39 °C

**Q.** How did the “thermal shift delta Tm” value turn out when `Cn1cc(/C=C2\C(=O)Nc3cccnc32)c2ccccc21` was run?
**A.** 0.74 °C

**Q.** With `COc1cc(OC)c(C=C2C(=O)Nc3ccccc32)c(OC)c1` as the compound, how does the “thermal shift delta Tm” value read?
**A.** 0.24 °C

**Q.** How did the “thermal shift delta Tm” value turn out when `COc1ccc(/C=C/C(=O)C2(C(=O)/C=C/c3ccc(OC)c(OC)c3)CCCCC2)cc1OC` was run?
**A.** 0.5 °C

**Q.** `N#C/C(=C(/N)Sc1ccc(N)cc1)c1ccccc1C(F)(F)F` was tested. Which “thermal shift delta Tm” value did it give?
**A.** -0.14 °C

**Q.** `CNC(=O)CN1CCC(Oc2cc3c(Nc4cccc(Cl)c4F)ncnc3cc2OC)CC1` [Sapitinib (AZD8931)] was tested. Which “thermal shift delta Tm” value did it give?
**A.** 0.72 °C

**Q.** For `CCS(=O)(=O)N1CCN(c2ccc(Nc3ncc(C(N)=O)c(NC4CC4)n3)cc2)CC1`, which “thermal shift delta Tm” value is on record?
**A.** 1.8 °C

**Q.** How did the “thermal shift delta Tm” value turn out when `O=C1NC(=O)C(=Cc2ccc(-c3ccc(F)cc3)o2)S1` (stereo in doubt) was run?
**A.** 1.08 °C

**Q.** How did the “thermal shift delta Tm” value turn out when `C[C@@H](N)c1ccc(C(=O)Nc2ccnc3[nH]ccc23)cc1` was run?
**A.** 1.16 °C
